For 51 compounds, Percent Effect results are on record in ChEMBL document CHEMBL3988442, “University of Dundee, Small-Polar-MMV Screening Library” (2021).

In assay [1] the target is T1, Aspartate--tRNA(Asp/Asn) ligase (Mycobacterium tuberculosis (strain ATCC 25618 / H37Rv)) (UniProt P9WFW3). Note: in the data most compounds retested in dose-response had high values.
T1 sequence (whole entry): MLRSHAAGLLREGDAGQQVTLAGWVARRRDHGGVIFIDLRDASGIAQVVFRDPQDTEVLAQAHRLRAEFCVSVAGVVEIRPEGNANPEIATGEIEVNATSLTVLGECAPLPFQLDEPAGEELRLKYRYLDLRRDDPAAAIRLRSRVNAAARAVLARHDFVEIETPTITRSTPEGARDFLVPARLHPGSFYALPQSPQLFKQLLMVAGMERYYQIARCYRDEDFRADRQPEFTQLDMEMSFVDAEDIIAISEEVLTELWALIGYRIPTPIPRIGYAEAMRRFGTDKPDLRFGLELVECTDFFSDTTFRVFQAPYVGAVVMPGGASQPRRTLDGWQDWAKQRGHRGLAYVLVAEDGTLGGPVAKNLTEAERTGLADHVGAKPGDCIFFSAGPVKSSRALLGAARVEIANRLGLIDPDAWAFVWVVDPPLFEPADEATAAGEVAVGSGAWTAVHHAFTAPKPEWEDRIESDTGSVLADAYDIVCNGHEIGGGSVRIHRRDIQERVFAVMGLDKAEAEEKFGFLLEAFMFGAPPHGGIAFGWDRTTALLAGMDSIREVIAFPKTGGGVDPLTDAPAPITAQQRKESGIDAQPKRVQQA
The experiment in a line: Assay for Asp RNA synthetase-1 from Mycobacterium tuberculosis. Also on record: scale not given: direction of the effect not stated beside the values. The following applies: 30 µM. Type of assay: functional.

The target of assay [2] is Shiga toxin 2 (Escherichia coli O157:H7) (UniProt P09385+P09386). Kind of assay: E. coli 0.157:H7 Shiga Toxin SOP - stx2 screening assay. Type of assay: functional. Further details: scale not given: direction of the effect not stated beside the values. As to conditions: 30 µM.

`CCc1nnc2n1CCN(Cc1nc(-c3ccoc3)no1)C2`: the Percent Effect in assay [1] was -5.61%; in assay [2] it was -17.8%.

Turning to `NC(=O)CC1CCN(C(=O)NCc2ccccc2-n2cccn2)CC1`, the Percent Effect in assay [1] was -3.48%; in assay [2], -4.75%.

As for `CN(CC(=O)N1CCCC1c1cnn(C)c1)c1ccc(Cl)cn1` (configuration not stated), the values for the Percent Effect in assay [1] and in assay [2] were -2.16% and 29.7%, respectively.

For the compound `CN1CC(=O)N(c2ccsc2)CC12CCN(S(C)(=O)=O)C2` (configuration not stated), the Percent Effect in assay [1] was -0.605%; in assay [2], 0.893%.

On to `c1cc2n(n1)CC(CNCc1ccc(OC3CCCCC3)nc1)CN2` (configuration not stated), for which the Percent Effect in assay [1] is -3.37%; in assay [2], -39.3%.

As to `Cc1cnn(CC2CCN(CC(O)COc3ccc(F)cc3)CC2)c1` (configuration not stated), the Percent Effect in assay [1] was 1.99%; in assay [2], -53%.

Take `CC(O)CN1CCN(C(=O)c2cn(-c3ccccc3Cl)nn2)CC1` (configuration not stated): the figures for the Percent Effect in assay [1] and in assay [2] were 3.29% and -10.2%, respectively.

Take `COc1cccc(CN(C)C(=O)CCC(=O)c2ccc(Cl)cc2)c1OC`: the Percent Effect in assay [1] is -1.19%; in assay [2], -1.09%.

For the compound `O=C1CCc2cc(C(=O)NCc3ccc(-n4cncn4)nc3)ccc2N1`, the figures for the Percent Effect in assay [1] and in assay [2] were -5.04% and 3.55%, respectively.

As for `CN(C)S(=O)(=O)c1ccc(CN2CCCC2c2ccccc2)o1` (configuration not stated), the Percent Effect was 4.24% in assay [1] and -1.81% in assay [2].

`O=C(N[C@@H]1CN(Cc2cccs2)[C@@H]2CCCO[C@@H]21)C1CC1`: the Percent Effect in assay [1] was 4.13%; in assay [2], -24%.

Consider `Cc1ccoc1C(=O)N1CCOCC2(CCN(c3ncccn3)C2)C1` (configuration not stated), for which the Percent Effect worked out at 5.74% in assay [1] and 8% in assay [2].

Regarding `COc1ccc(C2CC(=O)Nc3c2cnn3C)cc1` (configuration not stated), the Percent Effect in assay [1] is -0.607%; in assay [2], -21.4%.

As for `CCc1nc(CN2CCCN(c3ncnc4ccccc34)CC2)no1`, the values for the Percent Effect in assay [1] and in assay [2] were 13.7% and -69.3%, respectively.

Take `COc1ccc(C)cc1CSCCn1nc2ccccn2c1=O`: the Percent Effect is -3.83% in assay [1] and 6.71% in assay [2].

With `COc1cccc(COCC(=O)N2CCN(CC(C)(C)O)CC2)c1`, the values for the Percent Effect in assay [1] and in assay [2] were -1.7% and 9.82%, respectively.

For `Cc1n[nH]c(C)c1NC(=O)CN1CCc2c(nc(C3CC3)n2C)C1`, the Percent Effect in assay [1] was 4.55%; in assay [2], -6.27%.

`CC(C)c1nn(C)c(N2CCOCC2)c1CNCCS(C)(=O)=O`: the Percent Effect in assay [1] was -2.08%; in assay [2] it was -5.89%.

Regarding `CSCC(C)(O)CNC(=O)c1ccc(Br)cc1C` (configuration not stated), the values for the Percent Effect in assay [1] and in assay [2] were -3.46% and -16%, respectively.

Turning to `CC(C)N(CC(N)=O)Cc1csc(COc2ccc(F)cc2)n1`, the Percent Effect was -2.28% in assay [1] and 1.96% in assay [2].

Regarding `COc1ccccc1C(O)CNC(=O)Nc1ncccc1C` (configuration not stated), the Percent Effect in assay [1] was -3.63%; in assay [2] it was 8.45%.

`COc1ccc(-n2ccc(C(=O)N3CCC(C(N)=O)C3)n2)cc1` (configuration not stated): the Percent Effect in assay [1] is 1.17%; in assay [2] it was 19.6%.

On to `CC(C)OCCCNC(=O)c1ccc(-c2ccco2)[nH]c1=O`, for which the Percent Effect is -5.99% in assay [1] and 19% in assay [2].

As to `Fc1ccccc1Cc1noc(CN2CCCC(CN3CCCC3)C2)n1` (configuration not stated), the Percent Effect was -0.254% in assay [1] and 11.5% in assay [2].

On to `Cc1cc(CN(C)C(=O)c2ccnc(N(C)C)c2)no1`, for which the Percent Effect in assay [1] was -3.84%; in assay [2], -18.4%.

Regarding `CC(=O)c1cccc(OCCCC(=O)NCC2CCCN2C)c1` (configuration not stated), the values for the Percent Effect in assay [1] and in assay [2] were -2.48% and -4.3%, respectively.

Regarding `CC(C)CN1CCN(C(=O)Nc2cc(C(F)(F)F)c[nH]c2=O)CC1`, the Percent Effect in assay [1] is -1.79%; in assay [2] it was 5.35%.

For the compound `O=C(Cn1c(=O)nc2n1C(=O)N(c1ccccc1)C2)Nc1ccccc1`, the figures for the Percent Effect in assay [1] and in assay [2] were -4% and 16.3%, respectively.

Regarding `Cc1cc(C(=O)N2CC[C@@H]3CN(S(C)(=O)=O)CCO[C@@H]3C2)c(C)o1`, the Percent Effect in assay [1] worked out at 2.19%; in assay [2], 1.92%.

For the compound `CC(C)Oc1cc(N2C[C@@H](C)O[C@@H](C)C2)nc(N)n1`, the Percent Effect in assay [1] was -0.457%; in assay [2] it was 0.94%.

Take `Cc1nn(C)c(C)c1CNC1CCOc2ccccc21` (configuration not stated): the values for the Percent Effect in assay [1] and in assay [2] were -0.466% and 8.07%, respectively.

For the compound `CN(Cc1ccccc1O)C(=O)NC1CCCN(c2ncccn2)C1` (configuration not stated), the Percent Effect in assay [1] is -4.06%; in assay [2], 34%.

For `CCOC(=O)NC(CNC(=O)c1ccccn1)CC(C)C` (configuration not stated), the values for the Percent Effect in assay [1] and in assay [2] were -2.16% and -4.01%, respectively.

Turning to `CCS(=O)(=O)N1CCc2c(CN(C)Cc3ccco3)cncc2C1`, the Percent Effect in assay [1] is -0.0582%; in assay [2], -1.96%.

Turning to `COCCn1cc2c(n1)C(CNCc1ccc(F)cc1)OCC2` (configuration not stated), the Percent Effect in assay [1] is 1.2%; in assay [2] it was -6.53%.

In the case of `CNC(=O)[C@H]1C[C@@H]2CN(S(=O)(=O)c3ccccc3)C[C@@H]2N1C`, the values for the Percent Effect in assay [1] and in assay [2] were -3.51% and -39.6%, respectively.

As for `COc1cccc2c1OCC(C(=O)N1CCC(N3CCOC3=O)CC1)C2` (configuration not stated), the Percent Effect is -3.21% in assay [1] and 17% in assay [2].

Consider `Cc1ccccc1CS(=O)(=O)CC(=O)NCc1ccccc1F`, for which the Percent Effect in assay [1] came to 7.37%; in assay [2], 10.5%.

Consider `COCCN(Cc1ccoc1)C(=O)c1cccnc1SC`, for which the Percent Effect in assay [1] was 1.65%; in assay [2], -0.408%.

Turning to `CCOC1COC2(CCN(S(=O)(=O)c3cccc(F)c3)CC2)C1` (configuration not stated), the Percent Effect is 16.4% in assay [1] and -13% in assay [2].

For `CCCC(C)CN1CCC(n2cc(CCCO)nn2)CC1` (configuration not stated), the Percent Effect was 1.56% in assay [1] and -23.7% in assay [2].

As for `CNS(=O)(=O)c1ccc(C(=O)N2CCCC(n3cccn3)C2)cc1` (configuration not stated), the Percent Effect stood at 0.589% in assay [1] and 2.6% in assay [2].

Turning to `Cn1cc(CNCCn2cccn2)c(-c2cccnc2)n1`, the Percent Effect in assay [1] is 1.65%; in assay [2] it was -0.247%.

For `CC(NC(=O)NCC1(O)CCC1)c1ccc(OCC2CC2)c(F)c1` (configuration not stated), the figures for the Percent Effect in assay [1] and in assay [2] were -6.14% and -4.99%, respectively.

Turning to `CCOc1ccc(CNCCCn2ccnc2)cc1Br`, the Percent Effect is -5.78% in assay [1] and -77.4% in assay [2].

Regarding `COc1c(CNC(c2ccc(F)cc2)C(C)(C)C)c(C)nn1C` (configuration not stated), the values for the Percent Effect in assay [1] and in assay [2] were -1.59% and 40.7%, respectively.

`CN(C)CCNC(=O)CNC(=O)N1CCc2c([nH]c3ccc(Cl)cc23)C1`: the Percent Effect in assay [1] was 6.71%; in assay [2], -77.4%.

For `Cc1cnn(CCC(=O)N2CCN(c3nc(C)cs3)CC2)c1`, the figures for the Percent Effect in assay [1] and in assay [2] were -4.11% and -15.5%, respectively.

Regarding `Cc1cc(C(=O)O)cc(S(=O)(=O)Nc2ccc3c(c2)OCO3)c1C`, the Percent Effect in assay [1] was 11.6%; in assay [2], -48%.

As to `COc1ncccc1NC(=O)C1CCN(S(C)(=O)=O)CC1`, the Percent Effect in assay [1] is -1.61%; in assay [2] it was -91.6%.

For the compound `Cn1c(C2CC2)nc2c1CCN(CC(=O)Nc1nncs1)C2`, the Percent Effect in assay [1] is 7.07%; in assay [2] it was -9.76%.
